Experimental data as given in PubChem BioAssay (NCATS).
Records with an inconclusive call do not appear. The source made the active and inactive calls. Calls come from the whole dose curve; as a rule, active = well fitted inhibition curve with a large enough effect; inconclusive = small, poorly fitted or top-dose-only effect; inactive = flat fitted curve, though single readings scatter.

What was measured:
Assay in all cases: qHTS profiling for inhibitors of Plasmodium falciparum proliferation (AID 504749); note: nearly all actives have a fitted effect of over 60% in size
Conditions in all cases: P. falciparum in erythrocytes, SYBR Green DNA, 72 h; series mostly up to 28.7 µM
CP252 = test system: CP252
Method in brief: (§1)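 P. falciparum-infected erythrocytes (0.3% parasitemia, 2.5% hematocrit final) were exposed to compounds for 72 h at 37 C in 5% CO2, then lysed with SYBR Green buffer overnight at room temperature; parasite DNA fluorescence was normalized to artemisinin and DMSO controls.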

CP256 = test system: CP256
Method in brief: as §1

CP260 = test system: CP260
Method in brief: as §1

CP262 = test system: CP262
Method in brief: as §1

CP265 = test system: CP265
Method in brief: as §1

CP266 = test system: CP266
Method in brief: as §1

CP268 = test system: CP268
Method in brief: as §1

CP269 = test system: CP269
Method in brief: as §1

CP286 = test system: CP286
Method in brief: as §1

CP291 = test system: CP291
Method in brief: as §1

CP297 = test system: CP297
Method in brief: as §1

CP305 = test system: CP305
Method in brief: as §1

CP315 = test system: CP315
Method in brief: as §1

CP325 = test system: CP325
Method in brief: as §1

CP329 = test system: CP329
Method in brief: as §1

CP335 = test system: CP335
Method in brief: as §1

DFO2036 = test system: DFO2036
Method in brief: as §1

DIV14 = test system: DIV14
Method in brief: as §1

DIV17 = test system: DIV17
Method in brief: as §1

DIV30 = test system: DIV30
Method in brief: as §1

Dd2 = test system: Dd2
Method in brief: as §1

ECU = test system: ECU
Method in brief: as §1

FAB9 = test system: FAB9
Method in brief: as §1

GB4 = test system: GB4
Method in brief: as §1

HB3 = test system: HB3
Method in brief: as §1

ICS = test system: ICS
Method in brief: as §1

JCK = test system: JCK
Method in brief: as §1

N140 = test system: N140
Method in brief: as §1

P93_24 = test system: P93_24
Method in brief: as §1

P94_40 = test system: P94_40
Method in brief: as §1

PAD = test system: PAD
Method in brief: as §1

PC15 = test system: PC15
Method in brief: as §1

PC26 = test system: PC26
Method in brief: as §1

PC49 = test system: PC49
Method in brief: as §1

SC27B = test system: SC27B
Method in brief: as §1

TAB109 = test system: TAB109
Method in brief: as §1

TAB113 = test system: TAB113
Method in brief: as §1

TAB165 = test system: TAB165
Method in brief: as §1

W2 = test system: W2
Method in brief: as §1

Measured: Potency

C[N+]1([O-])[C@H]2CC[C@H]1CC(OC(=O)[C@@H](CO)c1ccccc1)C2 (some centres undefined)
inactive: CP252 | CP256 | CP260 | CP262 | CP265 | CP266 | CP268 | CP269 | CP286 | CP291 | CP297 | CP305 | CP315 | CP325 | CP329 | CP335 | DFO2036 | DIV14 | DIV17 | DIV30 | Dd2 | ECU | FAB9 | GB4 | HB3 | ICS | JCK | N140 | P93_24 | P94_40 | PAD | PC15 | PC26 | PC49 | SC27B | TAB109 | TAB113 | TAB165 | W2
